Source: PubChem (The Scripps Research Institute Molecular Screening Center)
Most compounds without a hit are left out; they make up all but 4.1% or so of the library.
ssDAF12 agonist: S. stercoralis DAF-12 activation, primary screen; activation, % at 6.8 µM; actives 1% (n = 370,000); HEK293 ssDAF-12/GRIP1 lit1-tk-luc reporter, luminescence; % of 3 µM dafachronic acid response; AID 652126;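 active = activation above the mean over all tested compounds plus 3 SD, cut at about 0.9% in these data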
hgDAF-12 ag: hgDAF-12 agonism, primary luciferase screen | HEK293 GAL4-hgDAF12 UAS-luciferase reporter, agonist luminescence; normalized to butyrate control | activation, % at 6.8 µM | actives 1.8% (n = 370,000) | AID 687014;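 active = activation above a cutoff set at the mean of all screened compounds plus 3 SD, cut at about 10% in these data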
DAX1 inh-1: inhibitors of DAX1 repression of SF-1 activated StAR promoter. inhibition, % at 6.8 µM. HEK293T StAR-luciferase reporter, SF-1/DAX-1 repression relief. AID 652010. actives 1.1% (n = 370,000);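 active = inhibition above the mean over all tested compounds plus 3 SD, cut at about 3.6% in these data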;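 also: higher inhibition means more luminescence from relief of DAX-1 repression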
DAX1 inh-2: NR0B1 (DAX1) inhibition. P51843. actives 0.99% (n = 340,000). HEK293 Gal4-DAX1 luciferase reporter, luminescence. AID 504766. inhibition, % at 6.75 µM;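 active = inhibition above the mean over all tested compounds plus 3 SD, cut at about 4.2% in these data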;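 also: inhibition shows as a rise in luminescence from relieved DAX1 repression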
Target sequence (P51843 207-470 limits assumed): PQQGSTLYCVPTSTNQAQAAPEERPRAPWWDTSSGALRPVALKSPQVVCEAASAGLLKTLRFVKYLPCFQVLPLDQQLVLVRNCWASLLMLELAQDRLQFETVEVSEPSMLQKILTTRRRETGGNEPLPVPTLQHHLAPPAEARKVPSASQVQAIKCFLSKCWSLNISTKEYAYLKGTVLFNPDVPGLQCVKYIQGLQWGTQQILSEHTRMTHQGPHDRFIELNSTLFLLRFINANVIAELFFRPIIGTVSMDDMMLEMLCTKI
hcDAF-12 act: H. contortus DAF-12 activation, primary screen. HEK293 hcDAF-12 lit1-tk-luc reporter, luminescence; 0% DMSO, 100% Δ7-dafachronic acid. actives 1.4% (n = 370,000). activation, % at 6.8 µM. AID 652067;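 active = activation above the mean of all tested compounds plus 3 SD, cut at about 5.5% in these data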
Large screens that a line does not name were inactive.

COC(=O)C1=C(C)N(Cc2ccccc2C(F)(F)F)C(=NCc2cccc(C(F)(F)F)c2)NC1c1ccc(F)cc1 (centres undefined)	none (no result: DAX1 inh-2)
O=C(Cn1ccc([N+](=O)[O-])n1)N1CCCCCC1	none
CC1=C(C(=O)NCCCOC(C)C)C2(CCC(C)CC2)OC1=O (centres undefined)	ssDAF12 agonist 1.0
O=C(CCCc1ccccn1)c1ccc(-c2ccccc2)cc1	ssDAF12 agonist 0.9
Cc1cccc(C)c1OCC(=O)Nc1cccc(C(=O)O)c1	DAX1 inh-1 3.8
Cc1ccc(NC(=O)/C=C/C(=O)O)c([N+](=O)[O-])c1	none
Cc1noc(C)c1C(=O)N1CCC(n2nnc3ncccc32)CC1	none (no result: DAX1 inh-2)
O=C(NCCCCCCOC1=NS(=O)(=O)c2ccccc21)C(=O)Nc1ccccc1	hgDAF-12 ag 11
Cc1cc(C)nc(NC(=O)/C=C/c2ccccc2Cl)c1	hgDAF-12 ag 12
COc1ccc(CNS(=O)(=O)CC2NCCc3ccccc32)cc1 (centres undefined)	none (no result: DAX1 inh-2)
COc1ccccc1Nc1nc(-c2cccc([N+](=O)[O-])c2)cs1	none
OC(c1ccccc1)(c1ccccc1)C1CCN(CCCNc2cccc(OC(F)(F)F)c2)CC1	none (no result: DAX1 inh-2)
CCS(=O)(=O)c1ccc2oc(Nc3ccccc3Cl)nc2c1	hgDAF-12 ag 13.0
Cc1ccc2nc(/N=C(\N)NC(=O)N3c4ccccc4Sc4ccccc43)nc(C)c2c1	none
Cc1cc(C)n(C(=O)Cn2nc(C)c(Br)c2C)n1	none
O=C1c2ccccc2C(=O)C1Cc1cccc2ccccc12	ssDAF12 agonist 0.9
COc1cccc2cc(-c3nc(-c4cccs4)cs3)c(=O)oc12	none
COc1ccc(S[C@]2(C(=O)N(C)C)CC(=O)N(C(=O)/C=C/c3ccccc3)[C@@H]2c2ccc(OC)cc2)cc1	none (no result: DAX1 inh-2)
COc1cccc(CNC(=O)CNC(=O)N2CC(=O)Nc3ccccc32)c1	DAX1 inh-1 3.7
O=C(C=Cc1ccccc1)c1cccs1	none
O=C(N=Nc1c(O)[nH]c2ccccc12)c1ccc(CN2CCOCC2)cc1	none
CCCCc1ccc(NC(=O)C(C)CC)cc1 (centres undefined)	DAX1 inh-2 4.4
O=C(Nc1ccccc1)n1ccc(-c2ccc(-n3ccnc3)cc2)n1	hgDAF-12 ag 12 (no result: DAX1 inh-2)
Oc1ccccc1N=Cc1c(O)ccc2ccccc12	hcDAF-12 act 5.9
COc1cc([N+](=O)[O-])ccc1NC(=O)COC(=O)c1n[nH]c2ccccc12	hcDAF-12 act 6.3
C/C(=N\NC(=O)c1c[nH]c2ccccc12)c1ccco1	hcDAF-12 act 5.9
CC(=O)NC(=S)Nc1ccccc1C(=O)NC1CCCCC1	ssDAF12 agonist 3.9
CN1C(=O)/C(=C/c2ccc(O)c([N+](=O)[O-])c2)N(C)C1=S	DAX1 inh-2 4.2
O=C(c1ccco1)[C@@H]1[C@@H]2C(=O)N(c3ccc(Br)cc3)C(=O)[C@@H]2C2c3ccccc3C=CN21 (some centres undefined)	ssDAF12 agonist 1.2
c1ccc2c(c1)Oc1cccc3cccc-2c13	DAX1 inh-2 4.3
O=C(N/N=C/c1cn(-c2ccccc2)nc1-c1cccnc1)c1cccnc1	none
COCC(=O)N1CCC(C(=O)NC2CCCc3ccccc32)CC1 (centres undefined)	none (no result: DAX1 inh-2)
CN(C)[C@@H]1CCN(c2ccc3c(c2)O[C@@H]2CCN(C2)S3(=O)=O)C1	none (no result: DAX1 inh-2)
CCc1cc2c(NC(Cc3c[nH]c4ccccc34)C(=O)O)nc(C)nc2s1 (centres undefined)	none
Cc1ccc(C(=O)N/N=C/c2ccc3c(c2)OCO3)o1	ssDAF12 agonist 1.0, hcDAF-12 act 5.9
CCCOc1ccc(N2C(=O)CC(N(CCc3ccc(OC)c(OC)c3)C(=S)Nc3ccccc3)C2=O)cc1 (centres undefined)	none (no result: ssDAF12 agonist, hgDAF-12 ag, DAX1 inh-1, hcDAF-12 act)
CCN1C(=O)/C(=C/C=C2/CCCN2C)OC1=S	hgDAF-12 ag 13
Nc1[nH]c(C(=O)c2ccc(Br)cc2)c(-c2ccncc2)c1C(=O)NCCc1c[nH]c2ccccc12	none (no result: DAX1 inh-2)
Cc1c(Cl)cccc1N1C(=O)CC(NNC(=O)c2cccs2)C1=O (centres undefined)	hgDAF-12 ag 10.4
Cc1nn(CCOc2ccccc2)c(=O)n1-c1c(F)cccc1F	hgDAF-12 ag 10.6
COc1ccc(NC(=S)N2CCN(Cc3cccc(F)c3)CC2)c(OC)c1	DAX1 inh-2 5.0
CC(C)C[C@H](NC(=O)[C@H](Cc1ccccc1)n1c(=O)[nH]c2ccccc2c1=O)C(=O)N1CCC(C(=O)O)CC1	none
O=S(=O)(N1CCCCC1)n1nnc2cc3ccccc3cc21	none (no result: DAX1 inh-2)
COC(=O)Cc1ccc(NC(=O)c2ccc(Br)o2)cc1	hgDAF-12 ag 12
COc1cccc2[nH]c(C(=O)NCCCN3CCCC3=O)cc12	none
COc1ccc(N/N=C(\C#N)C(=N)N2CCCCC2)cc1	DAX1 inh-2 6.4
Cc1ccc(-c2csc(N/N=C/c3ccco3)n2)cc1	none
O=C(O)[C@H]1CCCN1C(=O)c1ccccc1N1C(=O)[C@@H]2Cc3c([nH]c4ccccc34)C(c3cccc(Cl)c3)N2C1=O (some centres undefined)	none
CC(=O)C1=C(C)N(Cc2ccc(F)cc2)C(=S)NC1c1ccc(Br)cc1 (centres undefined)	none (no result: DAX1 inh-2)
COC(=O)c1sccc1NC(=O)c1cc(-c2ccc(C)cc2)nc2ccccc12	ssDAF12 agonist 1.1
c1ccc(-c2nc(-c3ccccn3)no2)cc1	hcDAF-12 act 6.4
O=C(NNC(=O)C1CC=CCC1)c1ccccc1Br (centres undefined)	none
COc1cccc(CC(=O)OCC(=O)Nc2c(C)nn(-c3ccccc3)c2C)c1	DAX1 inh-2 7.0
O=C(NCc1ccccn1)c1ccc(-c2ccccc2)cc1	none
C[C@H]1COc2cccc(N3CCCC3)c2S(=O)(=O)N1	none (no result: DAX1 inh-2)
COC(=O)c1cc2c(c3c4cc(F)ccc4n(S(=O)(=O)c4ccccc4)c13)C(=O)N(C)C2	none (no result: DAX1 inh-2)
N#Cc1ccc(CSc2ccccn2)c(Cl)c1	none
CC(C)(C)c1ccc(C(=O)N2CCCC2)s1	DAX1 inh-2 5.8
COc1cc(-c2cc3nc(NCc4cccs4)ccn3n2)cc(OC)c1OC	none (no result: DAX1 inh-2)
CC(C)(C)c1ccc(/C=N/Nc2cccc(C(=O)O)c2)cc1	hgDAF-12 ag 11.8, DAX1 inh-1 4.0
CC1(c2nnnn2-c2ccc3ccccc3c2)CSCC(=O)N1C1CC1 (centres undefined)	none (no result: DAX1 inh-2)
O=C(NCCc1ccc(F)cc1)c1cc2ccccc2oc1=O	DAX1 inh-2 4.3
Cn1cccc1Cc1nnc(SCC(=O)N2CCOCC2)n1-c1ccc(F)cc1	DAX1 inh-2 4.2
COC(=O)C1CCCN(C(=O)C2CCN(S(=O)(=O)c3cccs3)CC2)C1 (centres undefined)	none (no result: DAX1 inh-2)
Cc1ccc(NC(=O)CCCc2ccccc2)nc1	DAX1 inh-1 3.8
Cc1ccc(CN2CCCCC(NC(=O)C(C)(C)C)C2=O)cc1 (centres undefined)	none (no result: DAX1 inh-2)
Oc1ccccc1C1=Nc2nc3ccccc3n2C(c2ccccc2)C1 (centres undefined)	hgDAF-12 ag 13
Cc1cc(C(=O)Nc2sccc2C#N)c2ccccc2n1	hcDAF-12 act 5.9
